Screens (PubChem BioAssay)
This excerpt belongs to a sample that is enriched for hits.
KDM5B inh: Primary screen for KDM5B Histone Demethylases FDH-coupled qHTS. KDM5B demethylase, FDH-coupled NADH fluorescence (FDH is formaldehyde dehydrogenase). Potency, µM (doses to about 57.7 µM), most hits filed as inhibitors. 220,000 tested, 2.6% active. AID 1347165, 2019; active means well fitted inhibition curve with a large enough effect; further: 0% is about no effect; nearly all actives have a fitted effect of over 70% in size
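Here, H3K4me3 peptide (12.5 µM in substrate mix) is demethylated by KDM5BΔAP, 200 nM final, after 10 min compound exposure. Formaldehyde product is coupled through FDH (0.25 U/mL in mix) to NADH fluorescence; 30-min ΔRFU feeds dose-response curves.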
* hit, by the source's call; i = inactive; ! = a repeat was not active. Potency means the concentration at half of the fitted maximal effect.

SMILES | KDM5B inh
Cc1ccc(-c2noc(C3CCCN3Cc3ccccc3)n2)nn1 (configuration not stated) | i
CC(CCc1ccccc1)NC(=O)CSc1c2c(nc3ccc(Cl)cc13)CCCC2 (configuration not stated) | i
O=C(NC1CCCCC1)N[C@H]1CCN2C(=O)c3cc(-c4ccsc4)ccc3NC(=O)[C@H]12 | i
CCCC(NCc1ccco1)c1ccccc1 (configuration not stated) | i
O=C(CCC1CCCN(c2ncccn2)C1)N1CCN(c2ccccn2)CC1 (configuration not stated) | i
O=C(NCCc1ccc(Cl)cc1)c1cc(Br)cn2ccnc12 | 31.6µM*!
OC(COCc1ccccc1F)Cn1nnc(-c2ccccc2)n1 (configuration not stated) | i
Cn1cc(CN2CCOC[C@H](Oc3ccccc3)C2)cn1 | i
COCCn1cnnc1CCNC(=O)c1oc2cc(OC)ccc2c1C | 28.2µM*
Cc1cn2nc(C(=O)NCc3ccc(Cl)cc3)cc2c(N2CCCC2)n1 | 31.6µM*
Cc1ccc(-c2nnc3ccc(NC4CCC4)nn23)nc1 | i
CN1[C@@H](CCC(=O)NCc2ccccc2)CNC(=O)[C@@H]2[C@H]1CCN2Cc1ncc[nH]1 | i
COc1ccc(-c2nc(-c3c(C)noc3C)cc3cc(CO)oc23)cn1 | 35.5µM*
CC1(C(=O)NCc2cc(F)ccc2F)CCCCC(=O)N1 (configuration not stated) | i
Cn1ccc2c(C(=O)N[C@@H]3CCOC[C@H]3Oc3ccccn3)cccc21 | i
O=C(NC1CC1)c1nc(-c2ccc(F)cc2)c2cnccn12 | 35.5µM*
CCOC(=O)CN1CCN(C(=O)CCc2cc3ccc(C)cc3[nH]c2=O)CC1 | 25.1µM*
Cc1nnc(-c2cc(NCc3cccs3)ccn2)n1C1CCCCC1 | i
CNC(=O)c1cc(-c2cnn(C)c2)cc2c1OCCN2Cc1cccnc1 | 39.8µM*
O=S(=O)(NCCc1cn2ccccc2n1)c1ccc(Cl)cc1C(F)(F)F | i
CSc1nc2ccc(NC(=O)c3nn(C)c(=O)c4ccccc34)cc2s1 | i
Cc1cc2oc(=O)cc(-c3ccccc3)c2c2occ(-c3ccccc3)c12 | i
COc1ccccc1OC(C(=O)NC1CC1)c1ccccc1 (configuration not stated) | i
Cc1ccc(C(=O)NCc2ccc(-c3csc(C)n3)cc2)cc1 | i
O=S(=O)(Nc1ccc(F)cc1)c1ccc(-c2cnc(C3CC3)o2)cc1 | i
SMILES | KDM5B inh
COc1cc(CC(=O)NC2CCS(=O)(=O)C2)cc(OC)c1OC (configuration not stated) | i
Cc1ccc(-c2ccc(=O)n(CC(=O)Nc3ccc(F)c(Cl)c3)n2)cc1C | i
Cc1c(C(=O)NCCc2ccc(Cl)cc2)cccc1-n1cnc2cccnc21 | i
CC(=O)c1ccccc1NC(=O)CSc1ncnc2ccccc12 | i
N#Cc1ccccc1COC(=O)c1ccc(Cl)cc1 | i
COC(=O)CNC(=O)c1cccc(C)c1 | i
CCOC(=O)CNC(=O)Cc1ccc(OC)cc1 | i
Cc1ccc(-c2ccc3nnc(CNC(=O)c4ccc(F)c(F)c4)n3n2)cc1C | 31.6µM*
COc1ccc(-c2nnc3n2CCN(C(=O)c2ccccc2C)C3)cc1 | i
CCOC(=O)c1ccc(NC(=O)Cn2c(N3CCc4ccccc4C3)nc(C)cc2=O)cc1 | i
O=C(O)C(c1c[nH]c2cc(Cl)ccc12)N1CCN(CCNc2cc(=O)oc3ccccc23)CC1 (configuration not stated) | i
CCCCCCCNC(=O)CCC(=O)NCCCC | i
Cc1cn2nc(C(=O)NCc3ccc4c(c3)OCO4)cc2c(N2CCCC2)n1 | 25.1µM*
Cc1occc1C(=O)Nc1ccc(SC2CCCC2)cc1 | i
COc1ccccc1Cn1ccnc1SCC(=O)Nc1ccc(C(C)=O)cc1 | i
N#Cc1ccc(CN2CCC3(CC(=O)Nc4ccccc4N3)C2)cc1 (configuration not stated) | i
CN(CCNC(=O)CN1CC2CC(C1)[C@H]1CCCC(=O)N1C2)C1CCCCC1 (some centres not stated) | i
O=c1ncn(CC2CC2)c2ccc(-c3ccoc3)nc12 | 31.6µM*
Cn1ccnc1-c1ccc(N2CCCC(CO)(CCOc3ccccc3)C2)nn1 (configuration not stated) | 31.6µM*
COc1ccc(CSc2ccc(S(=O)(=O)N3CCOCC3)cn2)cc1F | i
Cc1nc(C)c(C(=O)C2=C(O)C(=O)N(CCN3CCOCC3)C2c2ccc(Cl)cc2)s1 (configuration not stated) | i
O=C(NCc1ccsc1)c1nc(-c2ccc(Cl)cc2)c2cnccn12 | i
O=C(CSc1ccc(Cl)cc1)Nc1ccccc1-c1nc(-c2ccccn2)no1 | i
Cc1ccccc1CN1C(=O)C(O)(CC(=O)c2ccc(F)cc2)c2cc(Cl)ccc21 (configuration not stated) | i
